Data from ChEMBL document CHEMBL4513141, “CO-ADD screening of NIH (USA) - Clinical Collection” (2021).
Potency and affinity values are given separately.

Key:
[1] = system: Klebsiella pneumoniae; conditions: Concentration 20 uM; ASSAY_TEST Inhibition of Bacterial Growth; detection method Absorption (OD600); MEDIA CAMHB; plate type 384well; NBS; CORNING #3640; time 18 hr
[2] = system: Candida albicans; conditions: 20 µM
[3] = system: Cryptococcus neoformans; conditions: Concentration 20 uM; ASSAY_TEST Inhibition of Fungal Growth; detection method Resazurin; Absorption (OD600-OD570); plate type 384well; NBS; CORNING #3640

Q: Which results are given for `CCN(CC)CCOC(=O)c1ccc(N)cc1.Cl` [PROCAINE HYDROCHLORIDE]?
A: Inhibition [1]: 12%; Inhibition [2]: 3.62%; Inhibition [3]: -2.16%

Q: What does the source list for `CNCCCN1c2ccccc2CCc2ccccc21.Cl` [DESIPRAMINE HYDROCHLORIDE]?
A: Inhibition [1]: 6.09%; Inhibition [2]: 2.92%

Q: `CC(C)(S)C(N)C(=O)O` (stereo not drawn) [DL-PENICILLAMINE] was tested. Which Inhibition [1] did it give?
A: Its Inhibition is 8.23%.

Q: And the Inhibition [2]?
A: Its Inhibition is 3.66%.

Q: What about the Inhibition [3] of the same molecule?
A: The Inhibition was -9.16%.

Q: For `COc1ccnc(C[S+]([O-])c2nc3cc(OC(F)F)ccc3[n-]2)c1OC.O.[Na+]` (centres undefined) [PANTOPRAZOLE SODIUM], which Inhibition [1] is on record?
A: The Inhibition was 5.85%.

Q: What about the Inhibition [2] of the same molecule?
A: Its Inhibition is 19.6%.

Q: What about the Inhibition [3] of the same molecule?
A: Its Inhibition is -26.37%.

Q: With `CN(C)CC/C=C1/c2ccccc2COc2ccc(CC(=O)O)cc21.Cl` [OLOPATADINE HYDROCHLORIDE] as the molecule, how does the Inhibition [1] read?
A: Its Inhibition is 3.13%.

Q: What about the Inhibition [2] of the same molecule?
A: Its Inhibition is 4.03%.

Q: And the Inhibition [3]?
A: The Inhibition was 4.6%.

Q: `CS(=O)(=O)OCCCCOS(C)(=O)=O` [BUSULFAN] was tested. Which Inhibition [1] did it give?
A: The Inhibition was 14.59%.

Q: What about the Inhibition [2] of the same molecule?
A: Its Inhibition is 3.72%.

Q: What about the Inhibition [3] of the same molecule?
A: Its Inhibition is -1.79%.

Q: With `CC1Cc2ccccc2N1NC(=O)c1ccc(Cl)c(S(N)(=O)=O)c1` (centres undefined) [INDAPAMIDE] as the molecule, how does the Inhibition [1] read?
A: Its Inhibition is 9.63%.

Q: And the Inhibition [2]?
A: The Inhibition was -0.23%.

Q: What about the Inhibition [3] of the same molecule?
A: The Inhibition was -0.18%.

Q: With `CC(=O)OCC(=O)C12OC3(CCCC3)OC1CC1C3CCC4=CC(=O)C=CC4(C)C3(F)C(O)CC12C` (centres undefined) as the molecule, how does the Inhibition [1] read?
A: The Inhibition was 13.26%.

Q: And the Inhibition [2]?
A: Its Inhibition is 3.39%.

Q: And the Inhibition [3]?
A: The Inhibition was 1.74%.

Q: For `NS(=O)(=O)c1cc2c(cc1C(F)(F)F)NCNS2(=O)=O` [HYDROFLUMETHIAZIDE], which Inhibition [1] is on record?
A: Its Inhibition is 13.59%.

Q: And the Inhibition [2]?
A: Its Inhibition is -0.33%.

Q: What about the Inhibition [3] of the same molecule?
A: Its Inhibition is -2.31%.

Q: What does the source list for `CC[C@@H]1C(=O)OC[C@@H]1Cc1cncn1C.Cl` [PILOCARPINE HYDROCHLORIDE]?
A: Inhibition [1]: 13.79%; Inhibition [2]: 2.29%; Inhibition [3]: -1.97%
